Test [1] concerns MILI (PIWIL2) piRISC loaded with piRNA #1 (26 nt). The test is described as follows: pre-steady-state target cleavage rate (min^-1); guide: piRNA #1 5'p-UGAGGUAGUAGGUUGUAUAGUAUCCA; higher = faster piRNA-guided slicing of the target. The following applies: auxiliary factor: 500 nM mouse GTSF1. Summed up: (§1)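 Cleave-'n-Seq: a transcribed, DNA-blocked target RNA library (0.1 nM) was mixed with 1 nM active affinity-purified piRISC carrying one synthetic guide, with or without 500 nM GTSF1 partner protein, in HEPES–potassium acetate buffer at 33 °C for 0–8 or 0–960 min. Uncleaved targets were sequenced and normalised to depth and to weakly complementary targets. Three trials were pooled, and k3 was capped at 0.0001 min^-1. The pre-steady-state cleavage rate came from a burst-and-steady-state fit.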

Test [2] relates to EfPiwi piRISC loaded with piRNA #1 (26 nt). Put plainly: pre-steady-state target cleavage rate (min^-1); auxiliary factor: 500 nM Ephydatia muelleri Gtsf1; guide: piRNA #1 5'p-UGAGGUAGUAGGUUGUAUAGUAUCCA; higher = faster piRNA-guided slicing of the target. Summed up: as §1
Test [3] concerns MILI (PIWIL2) piRISC loaded with L1MC piRNA (26 nt). The test is described as follows: pre-steady-state target cleavage rate (min^-1); guide: L1MC piRNA 5'p-UAACUAAAUACUAUGCAAGCUGUAGG; higher = faster piRNA-guided slicing of the target. Particulars: auxiliary factor: 500 nM mouse GTSF1. An outline of the steps:
as §1

For test [4], the system named is EfPiwi piRISC loaded with L1MC piRNA (26 nt). The test is described as follows: pre-steady-state target cleavage rate (min^-1); auxiliary factor: none (no Gtsf1); guide: L1MC piRNA 5'p-UAACUAAAUACUAUGCAAGCUGUAGG; MIWI and MILI are mouse PIWI proteins and EfPiwi is from a freshwater sponge; tags in brackets are library labels; higher = faster piRNA-guided slicing of the target. An outline of the steps: as §1

± gives the standard deviation.

For “GGAGAGGAUACUAUACAACCUACUACCUCU [g2:g25:cont:t1U]”, the “pre-steady-state target cleavage rate” value in test [1] turned out to be 0.238 ± 0.025; in test [2], 1.56 ± 0.47.
Taken in the same sequence, the figures for GGAGACCAUAACUAUACAACCUACUACCUCA were 0.135 ± 0.0094 and 0.138 ± 0.043.
Regarding GGAGACGAUACUAUACAACCUAAUACCUCA, the “pre-steady-state target cleavage rate” value in test [1] was 0.103 ± 0.015; in test [2] it was 0.00553 ± 0.0025.
For GGAGAGGAUACUUUACAACCUACAACCUCA, in that order: 0.11 ± 0.016 and 0.00228 ± 0.0015.
Take GGAGACCUAACGAUACAACCUACUACCUCA: the entries for the “pre-steady-state target cleavage rate” value in test [1] and in test [2] were 0.257 ± 0.053 and 0.0136 ± 0.0071, respectively.
For GGAGUGGUAUCUAUACAACCUACUACCUCA, in that order: 0.136 ± 0.0091 and 0.0613 ± 0.023.
As for GGAGACCUAUCUAUACAUCCUACUACCUCA, the “pre-steady-state target cleavage rate” value in test [1] was 0.182 ± 0.018; in test [2], 0.00738 ± 0.0031.
For GGAGUGGAUACUAUACAACCAUCUACCUCA, in that order: 0.00432 ± 0.0024 and 0.00525 ± 0.0023.
For GGAGACCUUACUUUACAACCUACUACCUCA, in that order: 0.129 ± 0.01 and 0.00728 ± 0.0042.
With GGAGACCUUACUAUACAACCUACUGCCUCA, the “pre-steady-state target cleavage rate” value was found to be 0.0872 ± 0.011 in test [1] and 0.00661 ± 0.0029 in test [2].
Taken in the same sequence, the figures for GGAGAGGAUAGUAUACAACCUACUACCUGA were 0.0327 ± 0.0082 and 0.00298 ± 0.0022.
“GGAGACGAUACUAUACAACCUACUACCUCC [g2:g24:cont:t1C]”: the “pre-steady-state target cleavage rate” value in test [1] amounted to 0.182 ± 0.014; in test [2], 0.0508 ± 0.017.
Taken in the same sequence, the figures for GGAGAGGAAACUAUACAACCUACUACCUGA were 0.047 ± 0.014 and 0.0041 ± 0.0024.
With GGAGAAGAUACUAUACAACCUACUACCUCA, the figures for the “pre-steady-state target cleavage rate” value in test [1] and in test [2] were 0.22 ± 0.016 and 0.0965 ± 0.035, respectively.
Taken in the same sequence, the figures for GGAGACGAUACUAUAGCAACCUACUACCUCA were 0.162 ± 0.013 and 0.00432 ± 0.0027.
For GGAGACGAUACUAUACAUGCUACUACCUCA, in that order: 0.115 ± 0.01 and 0.00483 ± 0.0015.
Taken in the same sequence, the figures for GGAGAGGAUACUAAUCAACCUACUACCUCA were 0.148 ± 0.011 and 0.00473 ± 0.0039.
On to GGAGACCAUACUAUACUACGUACUACCUCA, for which the “pre-steady-state target cleavage rate” value was determined as 0.0334 ± 0.0056 in test [1] and 0.00415 ± 0.0028 in test [2].
For the sequence GGAGUGGGUACUAUACAACCUACUACCUCA, the “pre-steady-state target cleavage rate” value in test [1] was 0.148 ± 0.01; in test [2] it was 0.00924 ± 0.0037.
GGAGUGGUUACUAUACUACCUACUACCUCA: the “pre-steady-state target cleavage rate” value was found to be 0.183 ± 0.01 in test [1] and 0.00596 ± 0.0023 in test [2].
For GGAGACCAUUCUUUACAACCUACUACCUCA, in that order: 0.0902 ± 0.012 and 0.0111 ± 0.0056.
Regarding GGAGACCUAUGAUAUGAACCUACUACCCCA, the “pre-steady-state target cleavage rate” value in test [1] and in test [2] was less than 0.0001 throughout.
Turning to GGAGACCUUACUAUACUACCUACUACCUCA, the figures for the “pre-steady-state target cleavage rate” value in test [1] and in test [2] were 0.159 ± 0.014 and 0.00739 ± 0.0039, respectively.
On to GGAGACCUUACUAUACAUCCUAGUACCUCA, for which the “pre-steady-state target cleavage rate” value in test [1] is 0.0856 ± 0.018; in test [2], 0.00256 ± 0.0016.
For GGAGACCUUACUAUACAACCGACUACCUCA, in that order: 0.00424 ± 0.0031 and 0.00553 ± 0.0036.
Taken in the same sequence, the figures for GGAGAGGAUACUAAACAACCAACUACCUCA were 0.00772 ± 0.0023 and 0.00246 ± 0.0017.
GGAGAGGAUACUAAACAACCUACUACCUGA: the “pre-steady-state target cleavage rate” value amounted to 0.0485 ± 0.011 in test [1] and 0.00273 ± 0.0018 in test [2].
For GGAGAGGAUACAAUACAACCUAGUACCUCA, the “pre-steady-state target cleavage rate” value in test [1] stood at 0.0411 ± 0.0087; in test [2], 0.00263 ± 0.0018.
In the case of GGAGACCAUUCUAUACAACCUACUUCCUCA, the “pre-steady-state target cleavage rate” value in test [1] is 0.0522 ± 0.0086; in test [2] it was 0.00372 ± 0.0035.
As to GGAGUGGAUACUAUACAACGAACUACCUCA, the “pre-steady-state target cleavage rate” value in test [1] worked out at 0.00366 ± 0.0017; in test [2], 0.00257 ± 0.0018.
Take GGAGUGGAUACUAUACAUCCUACUACCUCA: the “pre-steady-state target cleavage rate” value turned out to be 0.267 ± 0.014 in test [1] and 0.124 ± 0.044 in test [2].
For the sequence “GGAGACCUAUCUAUACAACCUACUACCUCA [g2:g20:cont:t1A]”, the “pre-steady-state target cleavage rate” value worked out at 0.11 ± 0.018 in test [1] and 0.0119 ± 0.0046 in test [2].
For GGAGAGGAUACUAAUACAACCUACUACCUCA, in that order: 0.147 ± 0.011 and 0.128 ± 0.048.
For GGAGACCAUUCUAUACAACGUACUACCUCA, in that order: 0.0141 ± 0.0029 and 0.00402 ± 0.0025.
Turning to “GGAGACCUAACUAUACAACCUACUACCUCA [g2:g21:cont:t1A]”, the “pre-steady-state target cleavage rate” value was 0.148 ± 0.032 in test [1] and 0.013 ± 0.0043 in test [2].
For GGAGACCUUACUAUACAACCUACUACGUGA, in that order: 0.137 ± 0.024 and 0.00535 ± 0.0036.
In the case of GGAGACGAUACUAUACAACCUCACUACCUCA, the “pre-steady-state target cleavage rate” value in test [1] was determined as 0.00413 ± 0.0033; in test [2] it was 0.0049 ± 0.0024.
Turning to GGAGACCAUACUAUACAACCUAGUACCUCA, the “pre-steady-state target cleavage rate” value in test [1] was 0.0657 ± 0.013; in test [2] it was 0.00446 ± 0.0014.
On to GGAGACCUUACUAUACAACCCACUACCUCA, for which the “pre-steady-state target cleavage rate” value in test [1] was determined as 0.0224 ± 0.0038; in test [2] it was 0.00926 ± 0.0048.
Taken in the same sequence, the figures for GGAGACGAUACUAUACAACCUACUACCUA were 0.151 ± 0.018 and 0.104 ± 0.038.
For GGAGACCAUACUAUACAACCUACUACCUAA, in that order: 0.139 ± 0.015 and 0.0194 ± 0.0072.
Regarding GGAGAGAGAUACUAUACAACCUACUACCUCA, the entries for the “pre-steady-state target cleavage rate” value in test [1] and in test [2] were 0.201 ± 0.013 and 0.159 ± 0.057, respectively.
Take GGAGUGGAUACUAUACAACCUACUACCUACA: the “pre-steady-state target cleavage rate” value in test [1] is 0.122 ± 0.013; in test [2], 0.068 ± 0.024.
For GGAGACGAUACUAUACAACCUACAAGCUCA, in that order: 0.0171 ± 0.0086 and 0.00381 ± 0.0023.
For “GGAGACCUUACUAUACAACCUACUACCUCA [g2:g22:cont:t1A]”, in that order: 0.165 ± 0.018 and 0.0238 ± 0.0084.
Taken in the same sequence, the figures for GGAGUGGAUACUAUACAAGCAACUACCUCA were 0.00874 ± 0.0017 and 0.00256 ± 0.0013.
As for GGAGAGGAUAGUAUACAACCUACUAGCUCA, the “pre-steady-state target cleavage rate” value in test [1] was 0.00705 ± 0.0035; in test [2], 0.00348 ± 0.0023.
Taken in the same sequence, the figures for GGAGUGGAUACUAUACAACCCACUACCUCA were 0.0174 ± 0.0024 and 0.00487 ± 0.0019.
Taken in the same sequence, the figures for GGAGAGGAUACUAUACAACCUACUAGCUCA were 0.0627 ± 0.012 and 0.00484 ± 0.0019.
Take GGAGAGGAUACUAUACAACCUACGUACCUCA: the “pre-steady-state target cleavage rate” value in test [1] is 0.0773 ± 0.012; in test [2] it was 0.00321 ± 0.0014.
Taken in the same sequence, the figures for GGAGUGGAUACCUAUACAACCUACUACCUCA were 0.0993 ± 0.019 and 0.0485 ± 0.018.
For GGAGAGGAUACUAUACAAUCUACUACCUCA, in that order: 0.129 ± 0.0097 and 0.0116 ± 0.0062.
For GGAGACCAUACUAUACCAACCUACUACCUCA, in that order: 0.0299 ± 0.0075 and 0.00761 ± 0.0031.
As to GGAGACCAAACUAUACAUCCUACUACCUCA, the “pre-steady-state target cleavage rate” value turned out to be 0.168 ± 0.034 in test [1] and 0.0348 ± 0.013 in test [2].
With GGAGACGAUAGUAUACAACCUACUACCUGA, the “pre-steady-state target cleavage rate” value in test [1] was 0.113 ± 0.017; in test [2], 0.0032 ± 0.0023.
Turning to UCCUGGAUGAGCUUGCAUAGUAGUUAGUUA, the “pre-steady-state target cleavage rate” value came to 0.158 ± 0.026 in test [3] and 0.00517 ± 0.0042 in test [4].
For UCCUGGUACAGCUUGCAUAGAAUUUACUUA, in that order: 0.0206 ± 0.011 and less than 0.0001.
With UCCUGCUACAGGAAGCAUAGUAUUUACAAA, the “pre-steady-state target cleavage rate” value in test [3] is 0.0258 ± 0.008; in test [4], less than 0.0001.
For UCCUCCUACAGGAAGCAUAGUAUUUACAAA, in that order: 0.0698 ± 0.014 and less than 0.0001.
UCCUGGAUGUGCUUGCAAAGUAUUUUGUUA: the “pre-steady-state target cleavage rate” value in test [3] was 0.0179 ± 0.0057; in test [4], less than 0.0001.

The values are drawn from the supplement of paper PMC10338343.
